# DT40 TDP1 CPT = growth inhibition of DT40 Tdp1-/-;hTDP1 cells with camptothecin (screen for TDP1 inhibitors). chicken DT40 Tdp1-/-;hTDP1 cells + 20 nM CPT, ATP luminescence, 48 h. Potency, µM (series often up to 46.2 µM), without a hit: at the top dose activity change, negative = growth inhibition, actives largely listed as inhibitors. hit rate 12% among 420,000; also: potency is read from the fitted curve at half-maximal effect; nearly all actives have a fitted effect of over 55% in size
#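 Cell growth measured by CellTiter-Glo luminescence after a minimum 48 h, 37 C compound exposure with 20 nM CPT in Tdp1-knockout DT40 cells stably expressing hTDP1, seeded 400/well; qHTS titration format.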
# DT40 TDP1 no CPT = qHTS for Inhibitors of human tyrosyl-DNA phosphodiesterase 1 (TDP1): qHTS in cells in absence of CPT | Potency, µM (highest dose often 46.2 µM), without a hit: at the top dose activity change, negative = growth inhibition, most hits filed as inhibitors | DT40 Tdp1-/- hTDP1 cells, no CPT, ATP luminescence, 48 h | hit rate 15% among 420,000; also: potency is read from the fitted curve at half-maximal effect; nearly all actives have a fitted effect of over 55% in size
#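 Cells were dispensed at 400 per well, compounds added by pin tool, plates incubated ≥48 hr at 37 °C, then CellTiter-Glo added for 30 min at room temperature before luminescence reading. Line: DT40 Tdp1-/- complemented with hTDP1; camptothecin omitted.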
# LDHA inh = blocks human lactate dehydrogenase A. P00338. purified LDHA, NADH/diaphorase-resazurin fluorescence; hits give low values. activity change, % (values are at about 110 or 230 µM). hit rate 0.15% among 480,000. AID 1347041; in the data active = activity change below about -30%; inconclusive = mostly about -25% to -30%;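 also: plate controls were DMSO wells for no effect and wells without enzyme for full effect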
#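 Human LDH5 (2 nM) was incubated with 0.06 mM NADH and 0.2 mM pyruvate for 5 min at room temperature in Tris pH 7.4. Remaining NADH was coupled through diaphorase/resazurin, and resorufin fluorescence was read at 0 and 20 min.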
# VP16 counter = Gal4-VP16 reporter inhibition counter-screen; Drosophila S2 Gal4-VP16 UAS-luciferase, luminescence, 20 h; Potency, µM (series often up to 53.6 µM), for inactives: at the highest dose activity, negative = inhibition, most hits filed as inhibitors; hit rate 3.5% among 310,000; AID 2546;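 also: Gal4-VP16 expression switched on by copper sulfate through the metallothionein promoter; potency is read from the fitted curve at half-maximal effect; nearly all actives have a fitted effect of over 50% in size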
# IL-1B inflam inh = inhibitors of inflammasome signaling (IL-1 beta secretion) | THP-1 LPS/ATP IL-1B secretion, AlphaLISA, 16 h; hits give low values | activity change, % at 57.5 µM | hit rate 4.7% among 360,000; in the data active = activity change below about -50%; inconclusive = mostly about -30% to -49%
#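 THP-1 cells pretreated 1 hr with compounds (up to 57.5 uM final), then stimulated with LPS (250 ng/mL final) plus ATP (1.25 mM final); secreted IL-1B measured by AlphaLISA after 16 hr, decreased signal indicating inhibition.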
# RORgamma inh = blocks mouse ROR gamma transcriptional activity. P51450. Potency, µM (titrated, usually from 53.6 µM), for inactives: at the highest dose activity change, negative = inhibition, hits mostly inhibitors. hit rate 5.4% among 310,000. Drosophila S2 Gal4-RORgamma UAS-luciferase reporter, 20 h; also: potency is read from the fitted curve at half-maximal effect; nearly all actives have a fitted effect of over 60% in size
# Target sequence (P51450 whole entry, looked up, the tested form may be a part): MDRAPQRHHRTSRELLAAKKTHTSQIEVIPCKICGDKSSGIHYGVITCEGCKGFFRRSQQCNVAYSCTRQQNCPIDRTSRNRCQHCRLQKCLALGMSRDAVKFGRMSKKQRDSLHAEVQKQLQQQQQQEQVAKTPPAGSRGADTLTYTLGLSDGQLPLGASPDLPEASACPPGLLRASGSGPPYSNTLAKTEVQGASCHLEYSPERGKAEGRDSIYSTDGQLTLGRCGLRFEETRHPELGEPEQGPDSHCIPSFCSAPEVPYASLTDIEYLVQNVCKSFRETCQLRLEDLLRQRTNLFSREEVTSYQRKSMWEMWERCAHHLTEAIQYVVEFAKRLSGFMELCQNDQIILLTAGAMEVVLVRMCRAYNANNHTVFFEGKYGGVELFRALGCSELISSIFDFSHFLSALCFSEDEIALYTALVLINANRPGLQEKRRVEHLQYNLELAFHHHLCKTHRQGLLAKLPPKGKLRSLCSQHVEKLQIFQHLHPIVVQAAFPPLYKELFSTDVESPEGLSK
#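 Using a luciferase readout, inhibitors were identified by reduced reporter activity in Drosophila cells coexpressing a copper-inducible Gal4–ROR gamma fusion and UAS-driven Photinus luciferase, incubated 20 hr after 700 uM copper sulfate.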
# Active calls of the source: *; ? = inconclusive; / = no result given; [ ] = dose if it differs, or a comment. Rows were chosen to be rich in hits. Some 18% of all compounds tested hit in one or more screens of this group. Unless noted, calls follow the shape of the dose curve; as a rule, active = well fitted curve in the direction sought with a large enough effect; inconclusive = small, poorly fitted or top-dose-only effect, or another doubt; inactive = no such curve, though single readings can be large; an effect the other way counts as inactive or inconclusive. Unless noted, % is scaled to controls: 0 for no effect and ±100 for the full control effect.
SMILES,DT40 TDP1 CPT,DT40 TDP1 no CPT,LDHA inh,VP16 counter,IL-1B inflam inh,RORgamma inh
Cn1nc(-c2cccnc2)nc2c(=O)n(C)c(=O)nc1-2,1.1µM*,1.3µM*,20,/,/,/
O=C(O)CNC/C=C/c1ccccc1,/,/,1,/,/,/
O=C(CCl)Nc1cccc(S(=O)(=O)NC2=NCCC2)c1,8.2µM*,6.5µM*,-5,?,-99*,?
COc1c(C)cnc(CN2CCN(C(C(=O)O)c3c[nH]c4ccc(Br)cc34)CC2)c1C (stereo not drawn),/,/,2,/,/,/
O=C(Nc1ccccc1C(=O)Nc1nnc(C(F)(F)F)s1)c1ccccc1,2.9µM*,4.1µM*,-4,5µM*,/,4.5µM*
CC(C)CCNC(=O)C1CCN(c2nc3ccc(Cl)cc3[nH]2)CC1,?,?,-18,/,/,/
COc1cccc(Cn2c(-c3nonc3NC(C)=O)nc3ccccc32)c1,13µM*,13µM*,-3,/,/,/
COc1cccc(CNC(=O)CCC2CCCN(Cc3cc4ccccc4o3)C2)c1 (stereo not drawn),18µM*,26µM*,0,-16%,-60*,0%
CCCCCC(=O)Nc1cccc(S(=O)(=O)NC2=NCCCCC2)c1,-24%,-30%,-11,/,26,/
O=C(N/N=C/C1CC=CCC1)c1cccs1 (stereo not drawn),/,/,1,/,/,/
COc1ccc(N2CCN(C(=O)C3CCN(S(=O)(=O)N4CCOCC4)CC3)CC2)cc1,?,13µM*,-3,-12%,13,31%
Cc1cccc(NC(=S)NNC(=S)NC2CCCCC2)c1C,-11%,-1%,-13,?,32,13µM*
COc1cccc(NC(=O)c2sc3nc(N4CCOCC4)c4c(c3c2N)CCCC4)c1,26µM*,23µM*,3,27%,-6,20%
CCc1ccccc1NC(=O)c1cnc(N2CCCCC2)c2ccccc12,18µM*,?,-2,/,/,/
COc1cccc(NC(=O)/C(C#N)=C\c2cn(Cc3ccc(C)cc3)c3ccccc23)c1,10µM*,5.8µM*,1,/,/,/
COC(=O)c1ccc(COC(=O)Cc2ccc(Cl)cc2Cl)cc1,/,/,-2,/,/,/
CC(Sc1ccc2c(c1)OCCCO2)C(=O)c1ccc(F)cc1 (stereo not drawn),/,/,5,/,/,/
CC1CCCCN1Cc1c(O)ccc2c(=O)c(-c3ccc(Cl)cc3)coc12 (stereo not drawn),7.3µM*,18µM*,-7,7%,?,27%
Cc1ccc(NC(=O)CCNS(=O)(=O)c2ccc3c(c2)CCN3C(=O)C2CC2)c(Cl)c1,5.2µM*,4.1µM*,-5,/,/,/
Cc1ccc(NC(=O)CN2CCCN(Cc3cc(C)ccc3C)S2(=O)=O)c(Cl)c1,18µM*,?,-3,/,/,/
COc1ccc(OC)c(NC(=S)N(CCc2c(C)[nH]c3ccc(C)cc23)Cc2cccs2)c1,?,?,1,17%,-29,10µM*
CC(=O)c1ccc(NC(=O)c2ccc3ccn(C)c3c2)cc1,/,/,-4,/,/,/
COc1ccc(C(=O)N2CCC(C(=O)Nc3ccc(OC)c(OC)c3)CC2)cc1,-2%,-22%,-1,-9%,-11,14%
Cc1c(Cl)cccc1NC(=S)N(Cc1cccs1)C1CCCC1,5%,-24%,-4,?,19,11µM*

# Bioassay records: PubChem BioAssay, National Center for Advancing Translational Sciences (NCATS)
